Assay results published in PubChem BioAssay AID1159580 (chemical genetic matrix, 2015).
“And” between values parts separate entries of the source, which are not always exact repeats. Equal entries are not always repeated. The campaign covered roughly 5,500 compounds. About 2,000 (36%) were called active. Roughly 18% stayed inconclusive and do not appear here. Cut-off read from the data, not from the text of the source: active = normalized growth mostly below about 0.91 (no sharp cut-off); inconclusive = no clear call, values can overlap the other calls; inactive = mostly above about 0.92. The list shows a part of the results.

Test: chemical genetic growth profiling, strain panel (AID 1159580);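 note: tested at 20 µM; growth read once vehicle control cultures reached saturation at 30 °C; 1 = growth at the plate median or of vehicle wells; lower values mean less growth of the strain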
Conditions: S. cerevisiae deletion strains, growth OD

Measured: normalized growth

O=c1ccc2ccccc2o1
inactive: locus YAL013W, strain DEP1, hits give low values 1.02 | locus YAL021C, strain ccr4, hits give low values 1.01 | locus YAL026C, strain drs2, hits give low values 0.993 | locus YAL030W, strain snc1, hits give low values 0.99 | locus YBL061C, strain skt5, hits give low values 0.988 | locus YBR009C, strain hhf1, hits give low values 0.939 | locus YBR021W, strain FUR4, hits give low values 1 | locus YBR023C, strain chs3, hits give low values 0.996 | locus YBR171W, strain sec66, hits give low values 0.974 | locus YBR229C, strain ROT2, hits give low values 1.02 | locus YBR231C, strain swc5, hits give low values 0.964 | locus YBR279W, strain paf1, hits give low values 0.999 | locus YCL011C, strain gbp2, hits give low values 0.993 | locus YCL016C, strain dcc1, hits give low values 1.03 | locus YCL029C, strain bik1, hits give low values 0.992 | locus YCL069W, strain vba3, hits give low values 0.98 | locus YCR088W, strain abp1, hits give low values 0.982 | locus YDL005C, strain med2, hits give low values 0.976 | locus YDL035C, strain GPR1, hits give low values 1.01 | locus YDL040C, strain nat1, hits give low values 0.984 | locus YDL074C, strain BRE1, hits give low values 1.01 | locus YDL101C, strain DUN1, hits give low values 1.03 | locus YDL134C, strain PPH21, hits give low values 1.03 | locus YDL185W, strain tfp1, hits give low values 0.982 | locus YDL192W, strain arf1, hits give low values 0.988 | locus YDR001C, strain nth1, hits give low values 0.978 | locus YDR069C, strain doa4, hits give low values 0.987 | locus YDR101C, strain arx1, hits give low values 0.968 | locus YDR137W, strain rgp1, hits give low values 0.968 | locus YDR150W, strain NUM1, hits give low values 1 | locus YDR159W, strain sac3, hits give low values 0.945 | locus YDR162C, strain NBP2, hits give low values 1.04 | locus YDR195W, strain ref2 0.991 | locus YDR297W, strain sur2, hits give low values 0.973 | locus YDR318W, strain mcm21, hits give low values 1.01 | locus YDR334W, strain swr1, hits give low values 0.926 | locus YDR335W, strain msn5, hits give low values 0.985 | locus YDR388W, hits give low values 0.988 | locus YDR392W, strain spt3, hits give low values 0.956 | locus YDR502C, strain sam2, hits give low values 0.963 | locus YEL003W, strain gim4, hits give low values 0.957 | locus YEL037C, strain rad23, hits give low values 0.977 | locus YEL061C, strain CIN8 (second series), hits give low values 0.954 | locus YEL061C, strain CIN8, hits give low values 1.01 | locus YER015W, strain faa2, hits give low values 0.991 | locus YER016W, strain bim1, hits give low values 0.986 | locus YER110C, hits give low values 0.989 | locus YER111C, strain swi4, hits give low values 0.982 | locus YER155C, strain BEM2 (second series), hits give low values 0.937 | locus YER155C, strain BEM2, hits give low values 1.02 | locus YER167W, strain BCK2, hits give low values 1.02 | locus YFR010W, strain ubp6, hits give low values 0.93 | locus YGL078C, strain dbp3, hits give low values 0.992 | locus YGL086W, strain mad1, hits give low values 0.981 | locus YGL167C, strain pmr1, hits give low values 0.972 | locus YGL173C, strain kem1, hits give low values 0.973 | locus YGL227W, strain vid30, hits give low values 0.969 | locus YGL240W, strain doc1, hits give low values 0.958 | locus YGL248W, strain PDE1, hits give low values 1.04 | locus YGL253W, strain hxk2, hits give low values 1.01 | locus YGR135W, strain pre9, hits give low values 0.988 | locus YGR252W, strain gcn5, hits give low values 1.02 | locus YHR013C, strain ard1, hits give low values 1.05 | locus YHR027C, strain rpn1, hits give low values 0.975 | locus YHR030C, strain SLT2, hits give low values 1.02 and 0.992 | locus YHR079C, strain IRE1 (second series), hits give low values 0.999 | locus YHR079C, strain IRE1, hits give low values 0.957 | locus YHR094C, strain hxt1, hits give low values 0.989 | locus YHR129C, strain ARP1, hits give low values 1.02 | locus YHR142W, strain chs7, hits give low values 1.03 | locus YHR200W, strain rpn10, hits give low values 0.978 | locus YIL066C, strain RNR3, hits give low values 1.02 | locus YIL073C, strain SPO22, hits give low values 0.985 | locus YIL125W, strain kgd1, hits give low values 1.01 | locus YIR030C, strain dcg1, hits give low values 0.992 | locus YJL092W, strain hpr5, hits give low values 0.996 | locus YJL095W, strain BCK1 (second series), hits give low values 0.978 | locus YJL095W, strain BCK1, hits give low values 1.06 and 0.982 | locus YJL115W, strain asf1, hits give low values 0.972 | locus YJL129C, strain trk1, hits give low values 0.985 | locus YJL134W, strain LCB3, hits give low values 1.01 | locus YJL154C, strain vps35, hits give low values 0.978 | locus YJL164C, strain tpk1, hits give low values 0.977 | locus YJL166W, strain qcr8, hits give low values 0.956 | locus YJL168C, strain set2, hits give low values 0.995 | locus YJL187C, strain SWE1 (second series), hits give low values 1.02 | locus YJL187C, strain SWE1, hits give low values 0.982 | locus YJR043C, strain POL32, hits give low values 1.02 | locus YJR066W, strain TOR1, hits give low values 0.945 | locus YKL009W, strain mrt4, hits give low values 1.12 | locus YKL068W, hits give low values 1.01 | locus YKL085W, strain MDH1 (second series), hits give low values 1.01 | locus YKL085W, strain MDH1, hits give low values 1.01 | locus YKL160W, strain elf1, hits give low values 1.02 | locus YKL190W, strain CNB1, hits give low values 1.02 | locus YKR001C, strain vps1, hits give low values 0.979 | locus YKR026C, strain gcn3, hits give low values 0.972 | locus YKR091W, strain srl3, hits give low values 0.983 | locus YLL001W, strain dnm1, hits give low values 0.981 | locus YLL026W, hits give low values 0.99 | locus YLL041C, strain sdh2, hits give low values 0.998 | locus YLR027C, strain aat2, hits give low values 0.993 | locus YLR039C, strain RIC1, hits give low values 1.03 | locus YLR058C, strain SHM2, hits give low values 1.03 | locus YLR102C, strain apc9, hits give low values 0.987 | locus YLR113W, strain HOG1, hits give low values 0.999 | locus YLR221C, strain rsa3, hits give low values 0.952 | locus YLR258W, strain gsy2, hits give low values 1.01 | locus YLR262C, strain YPT6 (second series), hits give low values 0.965 | locus YLR262C, strain YPT6, hits give low values 1.03 | locus YLR268W, strain sec22, hits give low values 0.961 | locus YLR320W, strain mms22, hits give low values 0.951 | locus YLR330W, strain CHS5, hits give low values 1.03 | locus YLR342W, strain FKS1 (second series), hits give low values 1.01 | locus YLR342W, strain FKS1, hits give low values 1 | locus YLR357W, strain rsc2, hits give low values 1.04 | locus YLR370C, strain arc18, hits give low values 1 | locus YLR371W, strain rom2, hits give low values 0.976 | locus YLR384C, strain iki3, hits give low values 0.992 | locus YLR418C, strain cdc73, hits give low values 1.03 | locus YML016C, strain PPZ1, hits give low values 1.02 | locus YML032C, strain rad52, hits give low values 0.999 | locus YML120C, strain ndi1, hits give low values 0.95 | locus YML124C, strain tub3, hits give low values 0.994 | locus YMR058W, strain fet3, hits give low values 0.983 | locus YMR078C, strain ctf18, hits give low values 0.989 | locus YMR125W, strain sto1, hits give low values 0.998 | locus YMR129W, hits give low values 0.989 | locus YMR205C, strain PFK2, hits give low values 0.955 | locus YMR223W, strain ubp8, hits give low values 1.04 | locus YMR231W, strain pep5, hits give low values 0.971 | locus YMR307W, strain GAS1, hits give low values 1.06 | locus YNL067W, strain RPL9B, hits give low values 1.02 | locus YNL071W, strain lat1, hits give low values 0.958 | locus YNL183C, strain NPR1, hits give low values 0.949 | locus YNL209W, strain ssb2, hits give low values 0.978 | locus YNL233W, strain BNI4, hits give low values 1.02 | locus YNL248C, strain rpa49, hits give low values 0.995 | locus YNL250W, strain rad50, hits give low values 1.01 | locus YNL271C, strain bni1, hits give low values 0.993 | locus YNL298W, strain CLA4, hits give low values 0.993 | locus YNL307C, strain MCK1, hits give low values 0.997 | locus YNL322C, strain KRE1 (second series), hits give low values 0.98 | locus YNL322C, strain KRE1, hits give low values 1.02 | locus YNR049C, strain mso1, hits give low values 0.993 | locus YNR052C, strain pop2, hits give low values 1.01 | locus YOL012C, strain htz1 1.37 | locus YOL147C, strain pex11, hits give low values 0.99 | locus YOR001W, strain rrp6, hits give low values 0.935 | locus YOR061W, strain CKA2, hits give low values 1.02 | locus YOR069W, strain VPS5, hits give low values 1.01 | locus YOR070C, strain gyp1, hits give low values 0.994 | locus YOR080W, strain dia2, hits give low values 0.981 | locus YOR083W, strain WHI5, hits give low values 0.972 | locus YOR106W, strain vam3, hits give low values 0.998 | locus YOR136W, strain idh2, hits give low values 0.982 | locus YOR144C, strain elg1, hits give low values 0.99 | locus YOR184W, strain ser1, hits give low values 0.985 | locus YOR231W, strain MKK1, hits give low values 0.988 | locus YOR265W, strain rbl2, hits give low values 0.987 | locus YOR270C, strain vph1, hits give low values 0.981 | locus YOR290C, strain snf2, hits give low values 1.01 | locus YOR316C, strain cot1, hits give low values 1 | locus YPL051W, strain arl3, hits give low values 1.03 | locus YPL055C, strain LGE1, hits give low values 1.02 | locus YPL078C, strain atp4, hits give low values 1.03 | locus YPL106C, strain sse1, hits give low values 0.988 | locus YPL240C, strain hsp82, hits give low values 0.983 | locus YPL256C, strain CLN2, hits give low values 1 | locus YPR119W, strain clb2, hits give low values 0.992 | locus YPR141C, strain kar3, hits give low values 0.999 | locus YPR163C, strain tif3, hits give low values 1 | locus YPR167C, strain met16, hits give low values 1.03 | strain wtn01, hits give low values 0.962
